These results are taken from publication PMC7862700, “An all-to-all approach to the identification of sequence-specific readers for epigenetic DNA modifications on cytosine”.

Experiment in all cases: DAPPL (digital affinity profiling via proximity ligation, sequencing); 10 mM Tris-HCl pH 7.5, 50 mM NaCl, 1 mM DTT, 4% glycerol, room temperature, 30 min; GST-TFs on glutathione beads, 16-mer random dsDNA library, 0.1% formaldehyde crosslink after washing; high values mean tight binding
One experiment has as its target T1, FEV (Homo sapiens, UniProt Q99581 1-238).
T1 sequence: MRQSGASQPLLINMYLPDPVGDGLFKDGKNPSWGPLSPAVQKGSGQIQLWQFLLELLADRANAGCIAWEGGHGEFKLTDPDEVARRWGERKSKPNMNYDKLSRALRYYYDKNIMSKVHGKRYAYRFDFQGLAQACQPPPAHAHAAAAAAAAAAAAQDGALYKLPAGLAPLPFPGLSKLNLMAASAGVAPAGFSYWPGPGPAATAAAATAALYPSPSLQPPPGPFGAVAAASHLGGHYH
Particulars: protein: recombinant; tags: N-terminal GST; dsDNA, one strand shown. A digest of the protocol:
(§1)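 Binding signal is each hexamer's read frequency for a factor divided by its frequency in the tag-only sample. The factors were GST-fused human transcription factors from yeast, captured on glutathione beads, DNA-barcoded and pooled with that sample. Pools were incubated with 200 nmole of a random double-stranded 16-mer DNA library in Tris/NaCl/DTT/glycerol buffer at room temperature for 30 min, then washed, crosslinked with 0.1% formaldehyde, proximity-ligated with BsaI/T4 ligase (1 h, 37 °C), PCR-amplified and sequenced on an Illumina NextSeq500.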

For another experiment, the target named is ETV5 (Homo sapiens, UniProt P41161 1-510). Particulars: protein: recombinant; tags: N-terminal GST; dsDNA, one strand shown. A digest of the protocol:
as §1

For a further experiment, the target named is HSF1 (Homo sapiens, UniProt Q00613 1-529). Particulars: protein: recombinant; tags: N-terminal GST; chain copies: 3; dsDNA, one strand shown. A digest of the protocol:
as §1

The target of a further experiment is T2, SPIC (Homo sapiens, UniProt Q8N5J4 1-248).
T2 sequence: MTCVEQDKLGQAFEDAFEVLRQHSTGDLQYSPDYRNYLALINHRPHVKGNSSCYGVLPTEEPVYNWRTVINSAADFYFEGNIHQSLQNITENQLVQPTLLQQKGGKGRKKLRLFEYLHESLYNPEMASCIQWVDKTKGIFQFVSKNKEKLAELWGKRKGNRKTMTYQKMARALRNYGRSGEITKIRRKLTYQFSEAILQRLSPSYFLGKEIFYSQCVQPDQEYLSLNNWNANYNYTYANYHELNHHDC
The following applies: protein: recombinant; tags: N-terminal GST; dsDNA, one strand shown. A digest of the protocol: as §1

A further experiment has as its target ELF4 (Homo sapiens, UniProt Q99607 1-663). Particulars: protein: recombinant; tags: N-terminal GST; dsDNA, one strand shown. A digest of the protocol: as §1
Another experiment addresses T3, ELK4 (Homo sapiens, UniProt P28324-2 1-405).
T3 sequence: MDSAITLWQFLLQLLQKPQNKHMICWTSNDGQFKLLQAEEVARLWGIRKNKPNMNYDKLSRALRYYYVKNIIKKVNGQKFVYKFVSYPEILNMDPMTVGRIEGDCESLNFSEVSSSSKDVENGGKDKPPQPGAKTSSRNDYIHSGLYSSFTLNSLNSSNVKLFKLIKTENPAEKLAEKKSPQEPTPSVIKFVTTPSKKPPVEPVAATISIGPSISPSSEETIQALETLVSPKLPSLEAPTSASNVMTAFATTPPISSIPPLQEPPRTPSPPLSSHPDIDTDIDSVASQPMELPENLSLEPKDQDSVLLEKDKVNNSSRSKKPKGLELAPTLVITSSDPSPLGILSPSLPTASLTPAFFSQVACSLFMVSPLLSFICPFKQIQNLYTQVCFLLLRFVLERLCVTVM
The following applies: protein: recombinant; tags: N-terminal GST; dsDNA, one strand shown. A digest of the protocol: as §1

In another experiment the target is T4, ETV2 (Homo sapiens, UniProt O00321 1-342).
T4 sequence: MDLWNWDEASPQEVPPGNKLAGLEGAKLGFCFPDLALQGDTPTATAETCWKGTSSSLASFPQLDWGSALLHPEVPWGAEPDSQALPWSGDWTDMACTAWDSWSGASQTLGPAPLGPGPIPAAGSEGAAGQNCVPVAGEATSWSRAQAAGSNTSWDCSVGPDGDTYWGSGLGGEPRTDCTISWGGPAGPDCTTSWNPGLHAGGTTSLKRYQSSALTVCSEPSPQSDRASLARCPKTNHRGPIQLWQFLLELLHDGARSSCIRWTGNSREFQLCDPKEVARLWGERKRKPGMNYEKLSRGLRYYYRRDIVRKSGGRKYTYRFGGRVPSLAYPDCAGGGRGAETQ
The following applies: protein: recombinant; tags: N-terminal GST; dsDNA, one strand shown. A digest of the protocol: as §1

The next experiment addresses T5, ELF3 (Homo sapiens, UniProt P78545 1-371).
T5 sequence: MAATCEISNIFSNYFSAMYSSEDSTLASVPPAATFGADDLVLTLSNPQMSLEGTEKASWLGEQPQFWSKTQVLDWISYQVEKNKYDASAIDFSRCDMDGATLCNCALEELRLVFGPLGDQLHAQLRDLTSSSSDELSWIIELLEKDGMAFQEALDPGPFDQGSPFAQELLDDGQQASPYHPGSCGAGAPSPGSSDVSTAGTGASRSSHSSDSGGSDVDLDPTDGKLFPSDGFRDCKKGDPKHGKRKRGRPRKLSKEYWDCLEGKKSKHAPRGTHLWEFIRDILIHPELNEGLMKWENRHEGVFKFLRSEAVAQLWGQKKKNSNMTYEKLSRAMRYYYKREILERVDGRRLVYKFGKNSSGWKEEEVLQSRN
The following applies: protein: recombinant; tags: N-terminal GST; dsDNA, one strand shown. A digest of the protocol:
as §1

Another experiment concerns the target CRX (Homo sapiens, UniProt O43186 1-299). Particulars: protein: recombinant; tags: N-terminal GST; dsDNA, one strand shown. A digest of the protocol: as §1
Another experiment has as its target ETV1 (Homo sapiens, UniProt P50549 1-477). Particulars: protein: recombinant; tags: N-terminal GST; dsDNA, one strand shown. A digest of the protocol:
as §1

For another experiment, the target named is T6, ERF (Homo sapiens, UniProt P50548 1-548).
T6 sequence: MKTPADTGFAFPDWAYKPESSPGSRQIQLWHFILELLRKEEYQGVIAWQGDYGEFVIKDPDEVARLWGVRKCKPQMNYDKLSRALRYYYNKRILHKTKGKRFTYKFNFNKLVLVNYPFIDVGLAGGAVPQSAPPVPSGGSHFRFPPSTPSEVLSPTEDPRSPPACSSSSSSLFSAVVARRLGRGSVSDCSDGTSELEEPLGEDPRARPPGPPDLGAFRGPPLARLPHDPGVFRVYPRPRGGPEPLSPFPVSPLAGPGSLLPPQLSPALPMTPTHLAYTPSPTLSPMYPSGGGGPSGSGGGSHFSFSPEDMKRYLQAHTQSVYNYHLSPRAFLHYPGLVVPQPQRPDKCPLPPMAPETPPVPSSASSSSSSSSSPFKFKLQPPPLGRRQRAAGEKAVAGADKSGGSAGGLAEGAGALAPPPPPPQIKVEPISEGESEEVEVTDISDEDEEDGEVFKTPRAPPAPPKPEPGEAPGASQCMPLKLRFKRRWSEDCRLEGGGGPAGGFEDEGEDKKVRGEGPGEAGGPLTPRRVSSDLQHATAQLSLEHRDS
Particulars: protein: recombinant; tags: N-terminal GST; dsDNA, one strand shown. A digest of the protocol: as §1

The target of a further experiment is T7, ETV3L (Homo sapiens, UniProt Q6ZN32 1-361).
T7 sequence: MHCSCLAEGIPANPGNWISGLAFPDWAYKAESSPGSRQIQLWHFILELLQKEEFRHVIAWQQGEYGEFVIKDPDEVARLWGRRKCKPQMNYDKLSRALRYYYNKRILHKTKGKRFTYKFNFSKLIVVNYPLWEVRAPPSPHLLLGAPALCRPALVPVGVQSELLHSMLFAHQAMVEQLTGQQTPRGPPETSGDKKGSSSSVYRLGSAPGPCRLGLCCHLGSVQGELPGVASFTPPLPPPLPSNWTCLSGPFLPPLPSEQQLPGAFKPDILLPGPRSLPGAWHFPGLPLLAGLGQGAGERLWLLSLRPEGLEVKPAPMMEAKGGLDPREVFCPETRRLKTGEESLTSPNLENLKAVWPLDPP
Particulars: protein: recombinant; tags: N-terminal GST; dsDNA, one strand shown. A digest of the protocol:
as §1

The target of another experiment is T8, ETS2 (Homo sapiens, UniProt P15036 1-469).
T8 sequence: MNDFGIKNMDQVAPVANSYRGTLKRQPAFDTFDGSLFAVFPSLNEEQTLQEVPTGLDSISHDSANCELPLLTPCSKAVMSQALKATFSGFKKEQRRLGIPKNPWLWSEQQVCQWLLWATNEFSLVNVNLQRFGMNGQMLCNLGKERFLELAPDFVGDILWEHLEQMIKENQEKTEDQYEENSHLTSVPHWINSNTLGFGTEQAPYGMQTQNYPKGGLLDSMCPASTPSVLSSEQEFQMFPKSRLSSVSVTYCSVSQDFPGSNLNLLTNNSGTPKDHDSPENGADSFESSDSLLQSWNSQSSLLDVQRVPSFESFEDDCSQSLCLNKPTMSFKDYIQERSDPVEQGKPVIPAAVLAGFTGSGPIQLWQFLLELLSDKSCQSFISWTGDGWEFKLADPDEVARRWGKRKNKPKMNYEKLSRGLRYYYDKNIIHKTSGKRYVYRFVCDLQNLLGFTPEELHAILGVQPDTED
The following applies: protein: recombinant; tags: N-terminal GST; dsDNA, one strand shown. A digest of the protocol:
as §1

In a further experiment the target is T9, SPDEF (Homo sapiens, UniProt O95238 1-335).
T9 sequence: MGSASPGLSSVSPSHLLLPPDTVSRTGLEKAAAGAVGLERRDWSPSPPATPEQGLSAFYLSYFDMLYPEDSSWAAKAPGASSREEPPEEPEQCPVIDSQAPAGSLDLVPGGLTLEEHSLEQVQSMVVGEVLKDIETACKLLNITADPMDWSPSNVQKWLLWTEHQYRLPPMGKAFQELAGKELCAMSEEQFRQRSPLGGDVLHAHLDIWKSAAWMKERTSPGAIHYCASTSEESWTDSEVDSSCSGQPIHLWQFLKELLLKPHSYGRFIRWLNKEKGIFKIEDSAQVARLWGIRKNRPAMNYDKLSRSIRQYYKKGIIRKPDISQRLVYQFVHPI
The following applies: protein: recombinant; tags: N-terminal GST; dsDNA, one strand shown. A digest of the protocol:
as §1

Another experiment addresses T10, ETV7 (Homo sapiens, UniProt Q9Y603 1-341).
T10 sequence: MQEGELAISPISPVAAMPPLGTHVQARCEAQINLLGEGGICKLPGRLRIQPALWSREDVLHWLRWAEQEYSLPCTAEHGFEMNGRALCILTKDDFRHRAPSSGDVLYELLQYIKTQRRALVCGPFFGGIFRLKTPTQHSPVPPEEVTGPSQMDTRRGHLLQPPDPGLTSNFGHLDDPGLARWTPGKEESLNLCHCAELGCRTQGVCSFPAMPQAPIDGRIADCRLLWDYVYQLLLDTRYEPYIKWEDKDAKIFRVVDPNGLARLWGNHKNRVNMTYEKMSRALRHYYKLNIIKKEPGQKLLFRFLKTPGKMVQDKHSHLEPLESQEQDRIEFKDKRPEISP
The following applies: protein: recombinant; tags: N-terminal GST; dsDNA, one strand shown. A digest of the protocol:
as §1

The next experiment deals with T11, ELF5 (Homo sapiens, UniProt Q9UKW6-2 1-255).
T11 sequence: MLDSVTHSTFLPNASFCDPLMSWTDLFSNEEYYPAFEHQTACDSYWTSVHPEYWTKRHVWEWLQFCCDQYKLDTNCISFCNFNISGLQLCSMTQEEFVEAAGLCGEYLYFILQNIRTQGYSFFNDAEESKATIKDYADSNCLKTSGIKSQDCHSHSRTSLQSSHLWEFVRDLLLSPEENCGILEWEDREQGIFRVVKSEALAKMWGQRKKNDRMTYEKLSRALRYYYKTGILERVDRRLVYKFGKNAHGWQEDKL
The following applies: protein: recombinant; tags: N-terminal GST; dsDNA, one strand shown. A digest of the protocol: as §1

The target of the next experiment is T12, ETV3 (Homo sapiens, UniProt P41162-2 1-143).
T12 sequence: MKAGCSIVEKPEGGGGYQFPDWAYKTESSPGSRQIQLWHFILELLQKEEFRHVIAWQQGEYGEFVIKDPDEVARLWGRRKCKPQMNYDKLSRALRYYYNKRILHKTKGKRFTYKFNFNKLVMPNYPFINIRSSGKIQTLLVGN
The following applies: protein: recombinant; tags: N-terminal GST; dsDNA, one strand shown. A digest of the protocol: as §1

The next experiment has as its target ETV6 (Homo sapiens, UniProt P41212 1-452). The following applies: protein: recombinant; tags: N-terminal GST; dsDNA, one strand shown. A digest of the protocol: as §1

Chain of CRX (O43186 whole entry): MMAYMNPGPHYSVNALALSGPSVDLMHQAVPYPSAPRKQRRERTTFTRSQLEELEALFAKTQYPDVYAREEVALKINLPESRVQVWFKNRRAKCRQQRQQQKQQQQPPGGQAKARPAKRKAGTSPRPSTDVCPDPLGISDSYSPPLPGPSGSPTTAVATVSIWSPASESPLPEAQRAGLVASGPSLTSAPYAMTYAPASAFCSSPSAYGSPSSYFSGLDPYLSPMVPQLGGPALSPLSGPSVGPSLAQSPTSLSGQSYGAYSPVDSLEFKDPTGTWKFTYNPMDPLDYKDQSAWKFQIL
Chain of ETV5 (P41161 whole entry): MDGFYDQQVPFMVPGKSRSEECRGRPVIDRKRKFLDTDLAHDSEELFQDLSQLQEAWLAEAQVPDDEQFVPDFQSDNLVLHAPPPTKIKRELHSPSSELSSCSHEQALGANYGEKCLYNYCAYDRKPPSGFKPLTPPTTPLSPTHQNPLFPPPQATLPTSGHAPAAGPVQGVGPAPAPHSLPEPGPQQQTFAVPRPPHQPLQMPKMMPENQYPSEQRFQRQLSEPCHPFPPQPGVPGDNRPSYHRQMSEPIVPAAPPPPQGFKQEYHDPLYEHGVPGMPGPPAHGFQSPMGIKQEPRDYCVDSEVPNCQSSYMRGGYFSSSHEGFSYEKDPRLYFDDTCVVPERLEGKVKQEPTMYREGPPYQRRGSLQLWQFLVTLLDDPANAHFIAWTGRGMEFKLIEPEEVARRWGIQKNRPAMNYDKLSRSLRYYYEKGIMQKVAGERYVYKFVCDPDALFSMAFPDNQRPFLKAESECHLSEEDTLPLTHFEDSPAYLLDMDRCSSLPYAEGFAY
Chain of ELF4 (Q99607 whole entry): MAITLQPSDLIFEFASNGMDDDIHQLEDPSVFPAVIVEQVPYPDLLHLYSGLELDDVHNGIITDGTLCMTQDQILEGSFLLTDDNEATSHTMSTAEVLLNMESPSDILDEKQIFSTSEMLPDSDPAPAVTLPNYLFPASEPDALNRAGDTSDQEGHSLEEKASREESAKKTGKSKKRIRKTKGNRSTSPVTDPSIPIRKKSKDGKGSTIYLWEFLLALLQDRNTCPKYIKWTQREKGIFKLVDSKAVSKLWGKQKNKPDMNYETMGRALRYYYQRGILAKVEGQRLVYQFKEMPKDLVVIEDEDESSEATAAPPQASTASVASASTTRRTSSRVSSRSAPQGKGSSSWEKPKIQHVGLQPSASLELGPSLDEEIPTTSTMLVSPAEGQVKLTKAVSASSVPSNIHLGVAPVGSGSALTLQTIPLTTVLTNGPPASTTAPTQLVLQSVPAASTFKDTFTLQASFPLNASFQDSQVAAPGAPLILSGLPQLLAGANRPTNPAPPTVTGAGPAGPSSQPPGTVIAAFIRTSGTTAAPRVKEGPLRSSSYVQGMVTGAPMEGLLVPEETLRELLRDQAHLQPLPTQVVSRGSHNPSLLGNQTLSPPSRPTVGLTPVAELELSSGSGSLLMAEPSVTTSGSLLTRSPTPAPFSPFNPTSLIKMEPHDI
Chain of ETV6 (P41212 whole entry): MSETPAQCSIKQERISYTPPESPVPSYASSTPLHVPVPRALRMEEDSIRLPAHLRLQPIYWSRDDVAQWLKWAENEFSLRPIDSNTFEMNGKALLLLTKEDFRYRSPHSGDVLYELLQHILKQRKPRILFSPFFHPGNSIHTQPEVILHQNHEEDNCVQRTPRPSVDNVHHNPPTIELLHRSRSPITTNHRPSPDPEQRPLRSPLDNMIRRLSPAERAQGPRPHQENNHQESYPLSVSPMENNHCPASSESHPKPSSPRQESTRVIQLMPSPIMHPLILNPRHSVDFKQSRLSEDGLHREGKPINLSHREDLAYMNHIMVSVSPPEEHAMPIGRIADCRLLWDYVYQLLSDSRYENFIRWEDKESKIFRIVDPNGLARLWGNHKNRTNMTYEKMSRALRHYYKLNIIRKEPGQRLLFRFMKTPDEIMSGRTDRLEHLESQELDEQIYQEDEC
Chain of ETV1 (P50549 whole entry): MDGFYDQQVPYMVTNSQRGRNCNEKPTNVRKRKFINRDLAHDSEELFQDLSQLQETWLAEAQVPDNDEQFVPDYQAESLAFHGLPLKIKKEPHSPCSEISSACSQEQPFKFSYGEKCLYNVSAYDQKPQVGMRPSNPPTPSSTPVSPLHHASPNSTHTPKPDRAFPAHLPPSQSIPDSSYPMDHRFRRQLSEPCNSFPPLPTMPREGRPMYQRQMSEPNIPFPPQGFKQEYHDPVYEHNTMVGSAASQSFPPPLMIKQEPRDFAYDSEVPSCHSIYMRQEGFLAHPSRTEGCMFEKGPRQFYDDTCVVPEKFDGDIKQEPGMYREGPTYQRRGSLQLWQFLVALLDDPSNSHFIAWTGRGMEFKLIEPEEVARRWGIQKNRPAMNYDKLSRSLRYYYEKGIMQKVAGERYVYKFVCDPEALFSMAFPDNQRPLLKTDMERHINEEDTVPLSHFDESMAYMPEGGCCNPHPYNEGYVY
Chain of HSF1 (Q00613 whole entry): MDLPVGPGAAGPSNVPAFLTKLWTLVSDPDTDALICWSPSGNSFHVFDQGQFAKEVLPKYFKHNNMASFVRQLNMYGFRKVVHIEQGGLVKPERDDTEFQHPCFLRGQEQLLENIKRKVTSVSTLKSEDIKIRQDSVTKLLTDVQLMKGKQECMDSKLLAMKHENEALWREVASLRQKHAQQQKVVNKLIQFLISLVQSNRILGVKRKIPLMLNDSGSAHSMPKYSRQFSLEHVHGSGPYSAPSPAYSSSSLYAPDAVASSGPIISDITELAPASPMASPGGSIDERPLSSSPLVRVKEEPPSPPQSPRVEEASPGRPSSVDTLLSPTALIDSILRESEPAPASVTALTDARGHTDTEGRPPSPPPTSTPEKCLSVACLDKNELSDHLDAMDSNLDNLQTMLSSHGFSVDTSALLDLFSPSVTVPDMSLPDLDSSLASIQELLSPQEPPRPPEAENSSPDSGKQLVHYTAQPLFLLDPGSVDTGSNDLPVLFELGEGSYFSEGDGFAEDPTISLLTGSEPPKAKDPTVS

With ACTTTT, the binding signal in the experiment with FEV is 1.25 fold enrichment (6-mer frequency, TF over GST control); in the experiment with ETV5, 1.27 fold enrichment (6-mer frequency, TF over GST control); in the experiment with HSF1, 1.25 fold enrichment (6-mer frequency, TF over GST control); with SPIC, 1.35 fold enrichment (6-mer frequency, TF over GST control); with ELF4, 1.32 fold enrichment (6-mer frequency, TF over GST control); in the experiment with ELK4, 1.25 fold enrichment (6-mer frequency, TF over GST control). Moreover, the binding signal in the experiment with ETV2 is 1.25 fold enrichment (6-mer frequency, TF over GST control); in the experiment with ELF3, 1.45 fold enrichment (6-mer frequency, TF over GST control); with CRX, 1.25 fold enrichment (6-mer frequency, TF over GST control); with ETV1, 1.32 fold enrichment (6-mer frequency, TF over GST control); in the experiment with ERF it was 1.26 fold enrichment (6-mer frequency, TF over GST control); with ETV3L, 1.25 fold enrichment (6-mer frequency, TF over GST control). Further, the binding signal in the experiment with ETS2 was 1.25 fold enrichment (6-mer frequency, TF over GST control); with SPDEF, 1.25 fold enrichment (6-mer frequency, TF over GST control); in the experiment with ETV7 it was 1.36 fold enrichment (6-mer frequency, TF over GST control); with ELF5 it was 1.26 fold enrichment (6-mer frequency, TF over GST control); with ETV3, 1.31 fold enrichment (6-mer frequency, TF over GST control); with ETV6, 1.34 fold enrichment (6-mer frequency, TF over GST control).
